Rows were chosen to be rich in hits. Some 2% of all compounds tested hit in one or more screens of this group.
M4 ag: human M4 muscarinic receptor agonists, primary screen, CHO-K1 cells, Fluo-8 calcium fluorescence | AID 624127, 2012 | hit rate 0.14% among 360,000 | Muscarinic acetylcholine receptor M4 (Homo sapiens), P08173 | CHO-K1 hM4/Gqi5; vehicle 0%, full acetylcholine response 100% | activation, % at 3 µM;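 active = activation above the run mean over all test wells plus 3 SD, cut at about 32% in these data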;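 note: peak over basal fluorescence ratio per well then scaled between controls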
Target sequence (P08173 whole entry, looked up): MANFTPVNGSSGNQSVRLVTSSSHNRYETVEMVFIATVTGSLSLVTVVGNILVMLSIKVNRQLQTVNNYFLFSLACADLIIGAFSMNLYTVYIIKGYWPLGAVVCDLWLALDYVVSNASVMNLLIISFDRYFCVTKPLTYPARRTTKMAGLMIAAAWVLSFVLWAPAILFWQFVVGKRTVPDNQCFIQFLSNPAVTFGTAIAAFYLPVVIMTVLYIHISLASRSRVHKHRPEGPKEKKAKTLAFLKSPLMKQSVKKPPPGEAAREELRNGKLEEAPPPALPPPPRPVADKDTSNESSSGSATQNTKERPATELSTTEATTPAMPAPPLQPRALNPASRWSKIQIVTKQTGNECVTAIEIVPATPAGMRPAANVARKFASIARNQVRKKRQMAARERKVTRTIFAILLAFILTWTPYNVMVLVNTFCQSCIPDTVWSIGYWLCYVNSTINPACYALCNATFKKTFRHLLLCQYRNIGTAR
CHO-K1 Ca antag: counter-screen for M1 antagonists: effect in parental CHO-K1 cells. ATP-induced calcium, Fluo-8 fluorescence. hit rate 0.6% among 360,000. inhibition, % at 3 µM;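 active = inhibition above a per-plate cutoff, the plate's mean sample inhibition plus 3 SD, cut at about 24% in these data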
CHRM4 antagonist: human M4 muscarinic receptor antagonists, primary screen, CHO cells, Fluo-8 calcium fluorescence; CHO-hM4 cells, ACh EC80; hit rate 0.73% among 360,000; inhibition, % at 3 µM;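 active = inhibition above its plate's cutoff, the mean inhibition of sample wells plus 3 SD, cut at about 27% in these data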
M4 PAM: human M4 muscarinic receptor positive allosteric modulators, primary screen, CHO-K1 cells, Fluo-8 calcium fluorescence; Muscarinic acetylcholine receptor M4 (Homo sapiens), P08173; CHO-K1 hM4/Gqi5, ACh EC20; 0% = ACh EC20, 100% = maximal ACh; activation, % at 3 µM; hit rate 0.4% among 360,000; AID 624126, 2012;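 active = activation above its plate's cutoff, the mean activation of sample wells plus 3 SD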
CHO-K1 Ca PAM: nonselective calcium activators in parental CHO-K1 cells, primary screen, counter-screen for M1 PAM project, cell-based, Fluo-8 calcium fluorescence, full deck, 1536-well; AID 602247, 2012; hit rate 0.02% among 360,000; ATP EC20; 0% at ATP EC20, 100% at ATP max; activation, % at 3 µM;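 active = activation above the run cutoff, the mean activation of all test compounds plus 3 SD, cut at about 40% in these data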;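 note: peak over basal fluorescence ratio in a 140 s read after ATP addition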
CHO-K1 Ca ag: counter-screen for M1 agonists: effect in parental CHO-K1 cells | activation, % at 3 µM | hit rate 0.48% among 360,000 | Fluo-8 calcium fluorescence; scaled to maximal ATP response, vehicle zero; in the data active = activation above about 15%;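 note: untransfected CHO-K1 host cells lacking M1 receptor as counterscreen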
Hits are given with their value; – = inactive; · = not tested or not shown; ! = not active in a repeat.

SMILES | M4 ag | CHO-K1 Ca antag | CHRM4 antagonist | M4 PAM | CHO-K1 Ca PAM | CHO-K1 Ca ag
COc1ccc(C(=O)N2CCN(c3ccc(NC(=O)Cc4ccccc4)cc3)CC2)cc1 | – | – | – | – | – | –
O=[N+]([O-])c1cccc(/C=N/Nc2nnc(-c3ccccc3)c(-c3ccccc3)n2)c1 | – | – | – | 34 | – | –
N#C/C(=N\Nc1ccc(Cl)cc1)C(N)=S | – | 25.2 | – | – | – | –
COc1ccc(-c2sc3ccccc3c2-c2ccc(OCCN(C)C)cc2)cc1 | – | – | 36.1 | – | – | –
CC[C@@H](C(=O)[C@@H](C)[C@@H](O)[C@H](C)CCc1ccc(C)c(O)c1C(=O)O)[C@H]1O[C@](CC)([C@H]2CC[C@](O)(CC)[C@H](C)O2)C[C@@H]1C | 71.7 | – | – | – | – | 26.3
Cc1ccc(C(=O)N2CCC(C)CC2)cc1S(=O)(=O)N1CCCCC1 | – | – | – | – | – | –
COc1ccc(S(=O)(=O)N2CCOCC2)cc1NC(=O)c1ccc(=O)[nH]c1 | – | 54.3 | – | – | – | –
CCC1CCCCN1CCCNC(=O)c1cn(CC)c2ccc(S(=O)(=O)N(C)C3CCCCC3)cc2c1=O (stereo not drawn) | – | – | 33 | – | – | –
CC(=O)Nc1nnc(COc2ccccc2)s1 | – | – | – | – | – | –
Cc1cc(=O)[nH]c(SCc2cccc(Br)c2)n1 | – | – | – | – | – | –
COc1ccc(-c2nc3ccccn3c2NCc2ccc3c(c2)OCO3)cc1 | – | – | – | – | – | –
COc1ccc(OC)c(NC(=O)CSc2nnc3ccc(-c4ccncc4)nn23)c1 | – | – | – | – | – | –
CS(=O)(=O)c1sc(C#N)c2c1C(=O)CC(c1ccccc1)C2 (stereo not drawn) | – | – | 76 | – | – | –
CCOC(=O)c1c(NC(=O)CSc2n[nH]c(CNc3ccccc3)n2)sc(C)c1C | – | – | – | – | – | –
Cc1cc([N+](=O)[O-])nn1CC(=O)Nc1cc(F)ccc1F | – | – | – | – | – | 16
FC(F)(F)c1cccc(NC(=S)NCc2ccc(Cl)cc2)c1 | – | – | – | – | – | 16.9
COc1ccc(-c2csc3nc[nH]c(=O)c23)cc1 | – | – | – | – | – | –
c1ccc(CNc2c(-c3cccc(SC4CCCCC4)c3)nc3ccccn23)cc1 | – | – | 49.4! | – | – | –
Oc1cc2c(cc1O)[C@H]1c3ccc(O)c(O)c3OC[C@@]1(O)C2 | – | – | – | – | – | –
COc1cc(C)c(Br)cc1S(=O)(=O)NCCCN1CCOCC1 | – | – | – | – | – | 19.8
Cc1ccc(S(=O)(=O)N(Cc2ccccc2)c2ccccc2C(=O)NCc2cccnc2)cc1 | – | – | – | – | – | –
CC(=O)c1c(C)[nH]c(C(=O)OCC(=O)NNC(=O)c2ccc([N+](=O)[O-])cc2)c1C | – | – | – | – | – | –
CCOC(=O)C1=C(C)NC(C)=C(C(=O)OCC)C1c1ccc(Br)o1 | – | – | – | – | – | –
COc1ccc(Nc2c(C3CC3)nc3nc(C)cc(C)n23)cc1 | – | – | – | 28 | – | –
COC(=O)N/N=C/c1cn(CCOc2ccccc2)c2ccccc12 | – | – | – | – | – | –
SMILES | M4 ag | CHO-K1 Ca antag | CHRM4 antagonist | M4 PAM | CHO-K1 Ca PAM | CHO-K1 Ca ag
CSc1ccc(Cn2nnc(C(=O)NCc3ccccc3)c2N)cc1 | 61 | – | – | – | – | 19
CN1CCN(Cc2nc3ccccc3c(=O)n2Cc2nc(-c3cccc([N+](=O)[O-])c3)cs2)CC1 | – | – | – | – | – | –
CSc1ccc(/C=N/N(C)S(=O)(=O)c2ccc(C)cc2)cc1 | – | – | – | – | – | –
O=C(C(=O)N1CCN(c2ccccc2)CC1)c1cccc(Br)c1 | – | · | 30.4 | – | · | ·
Cc1cc(S(=O)(=O)NCCc2ccncc2)cc(C)c1F | – | – | – | – | – | –
Nc1ccc2c3c(cccc13)-c1ccccc1-2 | – | 37.5 | 30.6 | – | – | 35.4
CCOC(=O)c1ccc(N=c2sc(C(=O)OC)cc(=O)n2CCCN2CCOCC2)cc1 | – | – | 52! | – | – | –
CC(=O)Nc1nnc(-c2ccc3c(c2)CCCC3)o1 | – | – | – | – | – | –
CC1(c2ccc(OC(F)F)cc2)NC(=O)N(/N=C/c2c(O)ccc3ccccc23)C1=O (stereo not drawn) | – | – | – | 20.3 | – | –
COc1ccc(C(=O)N/N=C(\C)Cn2nc([N+](=O)[O-])cc2C)cc1 | – | – | – | – | – | –
C(=C\c1ccco1)/C=N/n1cnnc1 | – | 26 | – | – | – | –
CCc1nnc(SCC(=O)NC2CCCCC2)nc1CC | – | – | – | – | – | –
Cc1cc(/C=C2\SC(=S)N(C)C2=O)c(C)n1-c1ccccc1O | – | – | 26.9 | – | – | –
Cc1ccc(NC(=O)COC(=O)CCC(=O)c2cccs2)cc1S(=O)(=O)N1CCOCC1 | – | – | 32 | – | – | –
c1ccc2c(c1)CCc1ccccc1C2=C1CCNCC1 | – | – | 99 | – | – | –
Cc1cc(/C=C2\SC(=S)N(C)C2=O)c(C)n1-c1ccc(O)cc1 | – | – | – | – | – | –
CCOC(=O)n1c(=O)oc2ccc(Cl)cc21 | – | 29 | – | – | – | –
Cc1ccc(C)c(N2CCN(C(=O)CCNS(=O)(=O)c3ccc4c(c3)oc(=O)n4C)CC2)c1 | – | – | – | – | – | 17
CC(=O)N1c2ccccc2Sc2ccccc21 | – | – | – | – | – | –
COc1ccccc1C(=O)COC(=O)c1cc([N+](=O)[O-])ccc1N1CCOCC1 | – | – | – | – | – | –
COc1cccc(C(O)c2nc(-c3cccc(F)c3)cs2)c1 (stereo not drawn) | – | – | – | – | – | –
COc1cc(CC(=O)Nc2sccc2C(N)=O)cc(OC)c1OC | – | – | – | – | – | –
CCOC(=O)N1CCN(c2ncnc3c2cnn3-c2ccc(OC)cc2)CC1 | – | – | – | 28 | – | –
COc1ccnc(Oc2ccccc2)c1C(=O)N/C=N/OCc1ccc(F)cc1Cl | 35.0 | – | – | – | – | –
COc1ccc(C(CC(=O)c2ccc(C)cc2)Nc2ccc([N+](=O)[O-])cc2)cc1 (stereo not drawn) | – | – | – | – | – | 15.4
